Screening data: PubChem BioAssay, National Center for Advancing Translational Sciences (NCATS)
CtBP-E1A blk: inhibitors of CtBP/E1A interaction; 340,000 compounds, 0.49% hits; activity change, % (no concentration beside the values); AID 651724; AlphaScreen GST-E1A/His-CtBP binding, 1536-well; hits give low values; in the data active = activity change below about -65%; inconclusive = mostly about -30% to -63%
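GST-E1A and His-tagged CtBP (125 nM each as 5X stock) were preincubated with pin-transferred compound for 2 h at 37 °C in the dark, then glutathione donor and nickel acceptor beads were added for 1 h before AlphaScreen reading.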
USP2a inh: blocks human ubiquitin-specific protease USP2a; USP2 core, Ub-CHOP2 coupled fluorogenic reporter, 485/531; 330,000 compounds, 0.01% hits; Potency, µM (series often up to 38.3 µM), actives largely listed as inhibitors; O75604
Target sequence (O75604 whole entry, looked up): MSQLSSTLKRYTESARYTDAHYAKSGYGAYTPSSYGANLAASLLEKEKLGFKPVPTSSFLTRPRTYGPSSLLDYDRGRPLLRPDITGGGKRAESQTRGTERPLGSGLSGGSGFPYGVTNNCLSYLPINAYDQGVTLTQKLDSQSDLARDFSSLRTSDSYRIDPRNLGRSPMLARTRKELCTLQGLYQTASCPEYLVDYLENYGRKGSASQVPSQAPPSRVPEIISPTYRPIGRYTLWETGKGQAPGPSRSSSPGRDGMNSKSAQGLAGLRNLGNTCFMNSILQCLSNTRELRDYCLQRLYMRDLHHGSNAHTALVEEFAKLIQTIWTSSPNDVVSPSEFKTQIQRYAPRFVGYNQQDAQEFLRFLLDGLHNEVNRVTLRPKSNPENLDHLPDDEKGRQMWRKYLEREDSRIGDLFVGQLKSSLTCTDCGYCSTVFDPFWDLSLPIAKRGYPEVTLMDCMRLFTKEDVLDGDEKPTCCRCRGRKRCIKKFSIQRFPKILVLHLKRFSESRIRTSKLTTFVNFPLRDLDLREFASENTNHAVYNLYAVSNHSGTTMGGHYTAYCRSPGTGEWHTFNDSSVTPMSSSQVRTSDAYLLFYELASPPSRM
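Cell-free coupled assay: 10nM USP2 core preincubated 30min RT with compound in Tris-HCl pH 8.0/CaCl2/CHAPS buffer, then 25nM Ub-CHOP2 and 25nM reporter substrate; fluorescence (Ex 485/Em 531) read after 60min RT, normalized to NEM inhibition, concentration-response curves fitted.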
PI4K2A block: PI4K2A (human) kinase inhibition; activity change, negative = inhibition, % at 76.9 µM; 420,000 compounds, 0.13% hits; purified PI4K2A, ADP-Glo luminescence, 1 h; hits give low values; Q9BTU6; in the data active = activity change below about -50%; inconclusive = mostly about -30% to -49%
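ADP-Glo luminescence measured ADP generated by PI4K2A enzyme (4 ug/mL before mixing) with 1.2 mM PI substrate (pre-mix) and 300 microM ATP (pre-mix). Tris pH7.5 buffer with MgCl2, Triton X-100; 1 h reaction at ambient temperature.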
Eya2 inh: blocks the phosphatase activity of human Eya2. Potency, µM (titrated, usually from 76.9 µM), usual class: inhibitors. 330,000 compounds, 0.006% hits. O00167. AID 488837. recombinant Eya2, OMFP fluorescence dephosphorylation (OMFP is methylfluorescein phosphate)
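Eya2 (0.2 uM) preincubated 10 min at ambient with compound, then OMFP substrate added at 50 uM; 10 min reaction in 50 mM HEPES pH 7.5, 50 mM NaCl, 5 uM MgCl2, 0.05% BSA, 1 mM DTT. Fluorescence read at Ex 485/Em 525 nm.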
RGS4 inh: human RGS4 inhibition | P49798 | Transcreener GDP fluorescence polarization, RGS4-accelerated GTP hydrolysis | Potency, µM (titrated, usually from 114 µM), most hits filed as inhibitors | 390,000 compounds, 0.039% hits | AID 504845; also: nearly all actives have a fitted effect of over 75% in size
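MLSMR compounds (23 nl, pin-transferred) preincubated 10 min at room temperature with a 500nM (2x) first reagent, then RGS4 at 900nM (2x) plus Transcreener GDP mix added; fluorescence polarization (620/688 nm) read before and after 90 min at 30 °C.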
Six1-Eya2 blk: inhibitors of human Six1/Eya2 interaction | Q15475+O00167 | AlphaScreen GST-Six1/His-Eya2 binding, biochemical; hits give low values | activity change, % (test concentration not listed) | 360,000 compounds, 0.56% hits; in the data active = activity change below about -65%; inconclusive = mostly about -30% to -63%
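Six1/Eya2 binding was read as AlphaScreen signal after compounds were pinned into GST-Six1 plus His-tagged Eya2 (5X stock 250/500 nM) in pH 8.0 Tris/NaCl/TCEP buffer, beads added, then incubated 1 h, 37 C, dark.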
Large screens that a line does not name were inactive. Compounds with a hit are over-represented: about 0.72% of the library has one in this group of screens. Unless noted, calls follow the shape of the dose curve; as a rule, active = well fitted curve in the direction sought with a large enough effect; inconclusive = small, poorly fitted or top-dose-only effect, or another doubt; inactive = no such curve, though single readings can be large; an effect the other way counts as inactive or inconclusive.

COc1ccccc1NC(=O)C1CCN(c2cnccn2)CC1	none (no result: CtBP-E1A blk, USP2a inh, Eya2 inh, Six1-Eya2 blk)
CC(C)Sc1ncc(Cl)c(C(=O)Nc2ccc(S(=O)(=O)N3CCCCC3C)cc2)n1 (stereo unspecified)	PI4K2A block inconclusive (no result: CtBP-E1A blk, USP2a inh, Eya2 inh, Six1-Eya2 blk)
O=C(COC(=O)CC1CC2CCC1C2)Nc1ccccc1[N+](=O)[O-] (stereo unspecified)	Six1-Eya2 blk inconclusive
CC(C)N(C(=O)N1CCC(c2nc(-c3ccncc3)no2)CC1)C(C)C	PI4K2A block -72
Cc1ccc(Cn2c(CN3CCC(C(=O)NCc4cccnc4)CC3)cc3ccccc32)cc1	none (no result: CtBP-E1A blk, USP2a inh, Eya2 inh, Six1-Eya2 blk)
COc1cccc([C@H]2NC(=O)C/C=C/[C@@H](C)[C@@H](c3cccc(OC)c3)NC(=O)C/C=C/[C@H]2C)c1	none (no result: CtBP-E1A blk, USP2a inh, Eya2 inh, RGS4 inh, Six1-Eya2 blk)
CCc1ccc(S(=O)(=O)/N=C2\C=C(Nc3ccc(O)cc3)C(=O)c3ccccc32)cc1	CtBP-E1A blk -89.5, PI4K2A block inconclusive, Six1-Eya2 blk -69.7
C[C@H](CO)N1C[C@H](C)[C@@H](CN(C)C(=O)Nc2ccccc2)Oc2ccc(NC(=O)Nc3ccc4c(c3)OCO4)cc2C1=O	CtBP-E1A blk -65, Six1-Eya2 blk inconclusive
Fc1cccc(F)c1/C=N/NC(=S)Nc1cccnc1	none
COc1cccc(NC(=O)c2nc(S(C)(=O)=O)ncc2Cl)c1	CtBP-E1A blk -90, RGS4 inh inconclusive
O=[N+]([O-])c1ccc(-c2ccc(C=Nc3cccc4ccccc34)o2)cc1	Six1-Eya2 blk inconclusive
CCc1ccc(S(=O)(=O)/N=C2\C=C(Nc3cccc(C(=O)O)c3)C(=O)c3ccccc32)cc1	CtBP-E1A blk -74.9, PI4K2A block inconclusive, RGS4 inh inconclusive, Six1-Eya2 blk inconclusive
COc1ccccc1N1CCN(CC(O)COc2cc(OC)c(OC)c(OC)c2)CC1 (stereo unspecified)	none (no result: CtBP-E1A blk, USP2a inh, Eya2 inh, RGS4 inh, Six1-Eya2 blk)
Cc1nc2cc(-c3ccsc3-n3c(C)ccc3C)[nH]n2c(=O)c1Cl	CtBP-E1A blk inconclusive, RGS4 inh inconclusive, Six1-Eya2 blk -78
CCN(CC)CCn1c2ccccc2c(=O)c2c(O)ccc(O)c21	RGS4 inh inconclusive, Six1-Eya2 blk -68.8 (no result: USP2a inh, Eya2 inh)
O=C(Nc1c(Cl)cccc1Cl)Oc1cccc2cccnc12	CtBP-E1A blk -94, Six1-Eya2 blk -90 (no result: USP2a inh, Eya2 inh, RGS4 inh)
O=C1c2ccccc2C(=O)c2c1ccc(O)c2O	CtBP-E1A blk inconclusive, Six1-Eya2 blk -65 (no result: USP2a inh, Eya2 inh)
Cc1cc(O)c(-c2cc(C(=O)Nc3ccc(S(=O)(=O)N4CCOCC4)cc3)[nH]n2)cc1C	CtBP-E1A blk -71.8, Six1-Eya2 blk inconclusive
CC(NC(=O)/C(C#N)=C1\N=C(NC(=O)c2ccco2)c2ccccc21)c1ccccc1 (stereo unspecified)	Eya2 inh 56.2µM
COc1ccc([C@H]2/C=C\CN(Cc3ccc(N(C)C)cc3)[C@@H](C)C(=O)N2Cc2ccc(F)cc2)cc1	CtBP-E1A blk -65, Six1-Eya2 blk inconclusive (no result: USP2a inh, Eya2 inh)
COc1ncc(-c2ccc(N3C(c4ccc([N+](=O)[O-])cc4)=Cc4ccccc4C3CC(C)=O)cc2)cn1 (stereo unspecified)	none (no result: USP2a inh, Eya2 inh, RGS4 inh)
CCOc1ccccc1/C=N/NC(=O)CSc1n[nH]c(=O)[nH]c1=O	none (no result: CtBP-E1A blk)
O=C(COc1cccc2cccnc12)Nc1ccccc1	none
CCOC(=O)N1CCC(NC(=O)c2ccc3c(c2)N(Cc2ccc(F)cc2)C(=O)c2ccccc2S3=O)CC1 (stereo unspecified)	none (no result: CtBP-E1A blk, USP2a inh, Eya2 inh, Six1-Eya2 blk)
O=C(Nc1cccc(Br)c1)Oc1cccc2cccnc12	CtBP-E1A blk inconclusive, Six1-Eya2 blk -90 (no result: USP2a inh, Eya2 inh, RGS4 inh)
COc1cc(NC(=O)CCc2c(C)n(C)c3cc(-c4ccccc4C)nn3c2=O)cc(OC)c1OC	none (no result: CtBP-E1A blk, USP2a inh, Eya2 inh, Six1-Eya2 blk)
CC(=O)Oc1ccc(C(=O)OCC(=O)c2c(N)n(C)c(=O)n(C)c2=O)cc1OC(C)=O	Six1-Eya2 blk -83
Cc1ccc(NCc2cccn2-c2nnc(N3CCC(C(=O)NCc4ccc(F)cc4)CC3)s2)cc1	none (no result: CtBP-E1A blk, USP2a inh, Eya2 inh, Six1-Eya2 blk)
CCCCCCC/C=C\CCCCCCCCC(=O)O	RGS4 inh 23.8µM (no result: CtBP-E1A blk, USP2a inh, Six1-Eya2 blk)
Fc1ccc(NCc2ccccc2-c2nnc(-c3ccccc3Cl)o2)cc1	none (no result: CtBP-E1A blk, USP2a inh, Eya2 inh, Six1-Eya2 blk)
O=C(CSc1nnc(NC2CCCCC2)s1)Nc1ccc2c(c1)C(=O)c1ccccc1C2=O	Six1-Eya2 blk inconclusive (no result: CtBP-E1A blk)
